{
  "source": "PubChem BioAssay (NCATS)",
  "key": {"astro": {"test_system": "astro", "assay": "Drug repurposing screens with cells derived from glioblastoma tumor samples (AID 1345199; active = well fitted curve in the direction sought with a large enough effect; an effect the other way counts as inactive or inconclusive; also: nearly all actives have a fitted effect of over 40% in size; also: potency is read from the fitted curve at half-maximal effect)", "conditions": "viability, ATP luminescence, 48 h; series mostly up to 45.9 µM", "outline": "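Primary testing used CD133+ neurospheres from four GBM patients, seven concentrations, 48 h exposure and ATP-based viability; confirmation added three slower-growing patient lines.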"}, "[1]": {"target": "Nuclear receptor subfamily 1 group I member 2 (Rattus norvegicus) (UniProt Q9R1A7)", "sequence (Q9R1A7 whole entry, looked up)": "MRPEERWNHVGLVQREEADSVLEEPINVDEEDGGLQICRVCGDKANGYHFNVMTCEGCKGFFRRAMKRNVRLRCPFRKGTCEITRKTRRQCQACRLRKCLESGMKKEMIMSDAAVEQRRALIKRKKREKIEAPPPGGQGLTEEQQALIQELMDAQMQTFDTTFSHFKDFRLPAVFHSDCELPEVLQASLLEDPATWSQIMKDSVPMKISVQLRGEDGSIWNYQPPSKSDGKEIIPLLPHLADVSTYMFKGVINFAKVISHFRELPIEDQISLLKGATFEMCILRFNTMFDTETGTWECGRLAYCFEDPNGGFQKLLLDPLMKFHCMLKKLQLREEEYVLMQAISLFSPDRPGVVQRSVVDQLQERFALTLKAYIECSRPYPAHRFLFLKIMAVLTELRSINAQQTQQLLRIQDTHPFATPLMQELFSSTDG", "assay": "qHTS assay for small molecule activators of the rat pregnane X receptor (rPXR) signaling pathway (AID 651751)", "conditions": "rPXR reporter cells, luciferase (One-Glo), 24 h"}, "[2]": {"assay": "qHTS assay for small molecule activators of the human pregnane X receptor (PXR) signaling pathway (AID 720659)", "conditions": "DPX-2 HepG2 CYP3A4-luciferase, 24 h; series mostly up to 92.3 µM"}, "[3]": {"assay": "qHTS assay to identify inhibitors of the type 1 interferon - major histocompatibility complex class I in skeletal muscle: Counter screen cell viability and HiBit confirmation (AID 1347412; active = well fitted curve in the direction sought with a large enough effect; an effect the other way counts as inactive or inconclusive; also: nearly all actives have a fitted effect of over 60% in size; also: potency is read from the fitted curve at half-maximal effect)", "conditions": "iHSKM muscle cells + IFN-b, HiBiT or CellTiter-Glo, 24 h; Potency: HiBiT; Viability, at 45.9 µM (top of the series)", "outline": "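After 24 h with human IFN-beta (4 ng/ml) and compound titrations (top 46 uM final, 1:3, 12 points), HLA-B HiBit myoblasts were lysed for either Nano-Glo HiBiT luminescence or CellTiter Glo viability on paired plates.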"}},
  "note": "Where “and” joins values, the source holds several entries; their conditions need not be identical. Identical values can stand only once. Values without a mark were called inactive. Records with an inconclusive call do not appear. Entries that show only a call come without a potency. Calls of active or inactive are those of the source. Unless noted, no rule for the calls is given here.",
  "data": [
    {"compound": "Cc1ccc(-c2nc3ccc(C)cn3c2CC(=O)N(C)C)cc1", "values": [
      {"measurement": "Potency", "setting": "astro", "value": "inactive"}
    ]},
    {"compound": "Oc1cc(Cl)ccc1Oc1ccc(Cl)cc1Cl", "values": [
      {"measurement": "Potency", "setting": "astro", "value": "28.2 µM (active)"},
      {"measurement": "max response", "setting": "[1]", "value": -4.24, "unit": "%"},
      {"measurement": "outcome", "setting": "[2]", "value": "inactive"}
    ]},
    {"compound": "c1ccc2c(c1)Nc1ccccc1S2", "values": [
      {"measurement": "Potency", "setting": "astro", "value": "inactive"},
      {"measurement": "max response", "setting": "[1]", "value": "0.0251% and 2.69%"}
    ]},
    {"compound": "OCCOc1ccccc1", "values": [
      {"measurement": "Potency", "setting": "astro", "value": "inactive"},
      {"measurement": "outcome", "setting": "[2]", "value": "inactive"}
    ]},
    {"compound": "CC(=O)[C@H]1CC[C@H]2[C@@H]3CC[C@H]4C[C@](C)(O)CC[C@]4(C)[C@H]3CC[C@]12C", "values": [
      {"measurement": "Potency", "setting": "astro", "value": "inactive"}
    ]},
    {"compound": "c1ccc2c(c1)OCC(C1=NCCN1)O2", "note": "(configuration not stated)", "values": [
      {"measurement": "Potency", "setting": "astro", "value": "15.8 µM (active)"},
      {"measurement": "Potency", "setting": "[3]", "value": "inactive"}
    ]},
    {"compound": "CNCC(O)c1ccc(O)cc1", "note": "(configuration not stated)", "values": [
      {"measurement": "Potency", "setting": "astro", "value": "inactive"},
      {"measurement": "max response", "setting": "[1]", "value": -0.194, "unit": "%"},
      {"measurement": "outcome", "setting": "[2]", "value": "inactive"}
    ]},
    {"compound": "C[C@H]1O[C@@H](O[C@H]2[C@@H](O)C[C@H](O[C@H]3[C@@H](O)C[C@H](O[C@H]4CC[C@@]5(C)[C@H](CC[C@@H]6[C@@H]5CC[C@]5(C)[C@@H](C7=CC(=O)OC7)CC[C@]65O)C4)O[C@@H]3C)O[C@@H]2C)C[C@H](O)[C@@H]1O", "values": [
      {"measurement": "Potency", "setting": "astro", "value": "0.1 µM (active)"},
      {"measurement": "Potency", "setting": "[3]", "value": "49.7 nM (active)"},
      {"measurement": "max response", "setting": "[1]", "value": -1.87, "unit": "%"},
      {"measurement": "outcome", "setting": "[2]", "value": "inactive"}
    ]},
    {"compound": "C=C(C)[C@H]1Cc2c(ccc3c2O[C@@H]2COc4cc(OC)c(OC)cc4[C@@H]2C3=O)O1", "values": [
      {"measurement": "Potency", "setting": "astro", "value": "0.562 µM (active)"},
      {"measurement": "max response", "setting": "[1]", "value": -14.4, "unit": "%"}
    ]},
    {"compound": "COC[C@H]1OC(=O)c2coc3c2[C@@]1(C)C1=C(C3=O)C2CCC(=O)[C@@]2(C)C[C@H]1OC(C)=O", "note": "(some centres not stated)", "values": [
      {"measurement": "Potency", "setting": "[3]", "value": "inactive"}
    ]},
    {"compound": "C[C@]12C/C(=C/O)C(=O)C[C@@H]1CC[C@@H]1[C@@H]2CC[C@@]2(C)[C@H]1CC[C@]2(C)O", "values": [
      {"measurement": "Potency", "setting": "astro", "value": "inactive"},
      {"measurement": "max response", "setting": "[1]", "value": "-5.34% and -0.621%"},
      {"measurement": "outcome", "setting": "[2]", "value": "inactive"}
    ]},
    {"compound": "O=c1[nH]c2ccccc2n1C1CCN(CCCC(c2ccc(F)cc2)c2ccc(F)cc2)CC1", "values": [
      {"measurement": "Potency", "setting": "astro", "value": "17.8 µM (active)"},
      {"measurement": "outcome", "setting": "[2]", "value": "inactive"}
    ]},
    {"compound": "Nc1ccncc1", "values": [
      {"measurement": "Potency", "setting": "astro", "value": "inactive"},
      {"measurement": "max response", "setting": "[1]", "value": -1.96, "unit": "%"},
      {"measurement": "outcome", "setting": "[2]", "value": "inactive"}
    ]},
    {"compound": "O=c1oc2ccccc2c(O)c1C(CC(O)c1ccc(-c2ccc(Br)cc2)cc1)c1ccccc1", "note": "(configuration not stated)", "values": [
      {"measurement": "max response", "setting": "[1]", "value": -13.3, "unit": "%"},
      {"measurement": "outcome", "setting": "[2]", "value": "inactive"}
    ]},
    {"compound": "Cc1cc(SCc2sc(-c3ccc(C(F)(F)F)c(F)c3)nc2C)ccc1OCC(=O)O", "values": [
      {"measurement": "max response", "setting": "[1]", "value": 13, "unit": "%"}
    ]},
    {"compound": "Oc1cccc2cccnc12", "values": [
      {"measurement": "outcome", "setting": "[2]", "value": "inactive"}
    ]},
    {"compound": "NCC(O)c1ccc(O)cc1", "note": "(configuration not stated)", "values": [
      {"measurement": "Potency", "setting": "astro", "value": "inactive"},
      {"measurement": "max response", "setting": "[1]", "value": 2.53, "unit": "%"},
      {"measurement": "outcome", "setting": "[2]", "value": "inactive"}
    ]},
    {"compound": "C[C@]12CCC(=O)C(O)=C1CC[C@@H]1[C@@H]2CC[C@]2(C)C(=O)CC[C@@H]12", "values": [
      {"measurement": "Potency", "setting": "astro", "value": "inactive"},
      {"measurement": "max response", "setting": "[1]", "value": 2.3, "unit": "%"}
    ]},
    {"compound": "CCOP(=S)(OCC)Oc1cc(C)nc(C(C)C)n1", "values": [
      {"measurement": "Potency", "setting": "astro", "value": "inactive"},
      {"measurement": "max response", "setting": "[1]", "value": "3.69% and 1.39%"}
    ]},
    {"compound": "CC(C)(C)CC(C)(C)c1ccc(O)cc1", "values": [
      {"measurement": "max response", "setting": "[1]", "value": -11.1, "unit": "%"}
    ]},
    {"compound": "CCCC(C)(COC(N)=O)COC(=O)NC(C)C", "note": "(configuration not stated)", "values": [
      {"measurement": "Potency", "setting": "astro", "value": "inactive"},
      {"measurement": "max response", "setting": "[1]", "value": "6.19% and 1.57%"}
    ]},
    {"compound": "N[C@@H](Cc1ccc(N(CCCl)CCCl)cc1)C(=O)O", "values": [
      {"measurement": "max response", "setting": "[1]", "value": "1.48% and 0.994%"}
    ]},
    {"compound": "CC(CCc1ccccc1)NC(C)C(O)c1ccc(O)cc1", "note": "(configuration not stated)", "values": [
      {"measurement": "Potency", "setting": "astro", "value": "inactive"}
    ]},
    {"compound": "NCC1(CC(=O)O)CCCCC1", "values": [
      {"measurement": "Potency", "setting": "astro", "value": "inactive"}
    ]},
    {"compound": "CN1C[C@H](CNC(=O)OCc2ccccc2)C[C@@H]2c3cccc4c3c(cn4C)C[C@H]21", "values": [
      {"measurement": "Potency", "setting": "astro", "value": "inactive"}
    ]},
    {"compound": "Oc1ccc(Cl)cc1Cc1ccccc1", "values": [
      {"measurement": "Potency", "setting": "astro", "value": "35.5 µM (active)"},
      {"measurement": "max response", "setting": "[1]", "value": "0.0184% and 1.61%"}
    ]},
    {"compound": "C=C1C[C@@H]2[C@H](CC[C@]3(C)C(=O)CC[C@@H]23)[C@@]2(C)C=CC(=O)C=C12", "values": [
      {"measurement": "Potency", "setting": "astro", "value": "inactive"}
    ]},
    {"compound": "Oc1ccccc1-c1ccccc1", "values": [
      {"measurement": "Potency", "setting": "astro", "value": "inactive"},
      {"measurement": "max response", "setting": "[1]", "value": "-0.588% [middle of 4 runs]"}
    ]},
    {"compound": "C[C@@H]1O[C@@H](O[C@H]2C[C@@H](O)[C@]3(CO)[C@H]4[C@H](O)C[C@]5(C)[C@@H](C6=CC(=O)OC6)CC[C@]5(O)[C@@H]4CC[C@]3(O)C2)[C@H](O)[C@H](O)[C@H]1O", "values": [
      {"measurement": "Potency", "setting": "astro", "value": "316 nM (active) and 89.1 nM (active)"},
      {"measurement": "Potency", "setting": "[3]", "value": "70.1 nM (active) and 55.7 nM (active)"},
      {"measurement": "max response", "setting": "[1]", "value": 0.133, "unit": "%"},
      {"measurement": "outcome", "setting": "[2]", "value": "inactive"}
    ]},
    {"compound": "Cc1sc2c(c1C)C(c1ccc(Cl)cc1)=N[C@@H](CC(=O)OC(C)(C)C)c1nnc(C)n1-2", "values": [
      {"measurement": "Potency", "setting": "[3]", "value": "inactive"}
    ]}
  ]
}
